# High-throughput results as filed in PubChem BioAssay.
# Only some compounds are listed: those with a hit (about 5.8% of all), similar ones and a draw of the others.
# TRPV1 potentiator = potentiators of human vanilloid receptor 1 (TRPV1); TRPV1-expressing cells, Fluo-8 calcium influx, capsaicin EC20 potentiation; hit rate 0.02% among 320,000; potentiation, % at 8.33 µM; AID 540277; Q8NER1; in the data active means potentiation above about 80%; inconclusive means between about 30% and that limit; further: 0% is about no effect
#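 TRPV1-expressing cells were cultured overnight at 35.5C and loaded with Fluo-8 calcium dye for 40 to 90 min at room temperature. After a 10 s baseline, compound was added and calcium influx was read kinetically for 3 min (ex 480/em 520 nm).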
# RORg inh = ROR gamma (mouse) transcription inhibition; Drosophila S2 Gal4-RORgamma UAS-luciferase reporter, 20 h; hit rate 5.4% among 310,000; AID 2551; Potency, µM (series often up to 53.6 µM), for inactives: at the highest dose activity change, negative = inhibition, most hits filed as inhibitors; further: potency means the concentration at half of the fitted maximal effect; on the % scale 0 is the no-effect control and ±100 the full control effect; nearly all actives have a fitted effect of over 60% in size
# Target sequence (P51450 whole entry, looked up, the tested form may be a part): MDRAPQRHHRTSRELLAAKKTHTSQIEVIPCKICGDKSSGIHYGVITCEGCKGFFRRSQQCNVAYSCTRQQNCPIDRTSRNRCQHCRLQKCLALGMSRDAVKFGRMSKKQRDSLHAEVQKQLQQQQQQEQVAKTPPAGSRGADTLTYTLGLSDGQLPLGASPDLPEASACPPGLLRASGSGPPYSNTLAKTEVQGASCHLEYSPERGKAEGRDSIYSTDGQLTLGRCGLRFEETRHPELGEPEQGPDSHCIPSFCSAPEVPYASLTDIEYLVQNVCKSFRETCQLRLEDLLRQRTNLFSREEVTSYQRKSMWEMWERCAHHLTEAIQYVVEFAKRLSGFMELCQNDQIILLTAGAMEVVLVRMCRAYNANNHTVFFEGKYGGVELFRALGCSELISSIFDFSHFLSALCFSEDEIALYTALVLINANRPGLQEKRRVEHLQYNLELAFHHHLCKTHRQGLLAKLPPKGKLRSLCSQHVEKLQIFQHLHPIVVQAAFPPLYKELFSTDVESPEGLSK
#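 Using a luciferase readout, inhibitors were identified by reduced reporter activity in Drosophila cells coexpressing a copper-inducible Gal4–ROR gamma fusion and UAS-driven Photinus luciferase, incubated 20 hr after 700 uM copper sulfate.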
# TRPV1 agonist = human TRPV1 agonism | Q8NER1 | TRPV1-expressing cells, Fluo-8 calcium influx, agonist mode | activation, % at 8.33 µM | hit rate 0.19% among 320,000 | AID 540275; in the data active means activation above about 80%; inconclusive means between about 30% and that limit; further: 0% is about no effect
#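 Fluo-8 calcium influx in TRPV1-expressing cells, kinetic read (ex 480/em 520 nm). Compound added and read 3 min for agonist activity, followed by capsaicin at EC20 final and 2 min further read for enhancement.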
# uPA generation = inhibitors of cell surface uPA generation | cell surface uPA generation assay, qHTS | Potency, µM (doses to about 38.3 µM), for inactives: top-dose activity change, negative = inhibition, usual class: inhibitors | hit rate 0.31% among 330,000; active means well fitted inhibition curve with a large enough effect; inconclusive means small, poorly fitted or top-dose-only effect; inactive means no such curve, though single readings can be large or run the other way; tested in mouse RAW 264.7 cells; further: potency means the concentration at half of the fitted maximal effect; on the % scale 0 is the no-effect control and ±100 the full control effect; nearly all actives have a fitted effect of over 55% in size
# VP16 counter = counter-screen for ROR gamma inhibitors: Gal4-VP16 reporter; Drosophila S2 Gal4-VP16 UAS-luciferase, luminescence, 20 h; Potency, µM (titrated, usually from 53.6 µM), inactives show top-dose activity, negative = inhibition, actives largely listed as inhibitors; hit rate 3.5% among 310,000; AID 2546;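 further: Gal4-VP16 expression switched on by copper sulfate through the metallothionein promoter; potency means the concentration at half of the fitted maximal effect; on the % scale 0 is the no-effect control and ±100 the full control effect; nearly all actives have a fitted effect of over 50% in size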
# * = called active by the depositor; ? = inconclusive; . = not tested or not shown; [ ] = remark or other dose. Unless noted, the call rests on the fitted dose curve; in most records, active means well fitted curve in the direction sought with a large enough effect; inconclusive means small, poorly fitted or top-dose-only effect, or another doubt; inactive means no such curve, though single readings can be large; an effect the other way counts as inactive or inconclusive.
SMILES,TRPV1 potentiator,RORg inh,TRPV1 agonist,uPA generation,VP16 counter
O=C(N/N=C/c1c[nH]c2ccccc12)c1sc2ccccc2c1Cl,19.8,?,0.1,-15.8%,?
O=C(Nc1cc(Cl)ccc1F)C1=COCCO1,-11.2,.,-0.1,2.0%,.
Clc1cccc(/C=N/Nc2ncnc3ccccc23)c1,-19.1,1.26µM*,21.2,1.1%,4.47µM*
Cc1ccc(C(=O)N/C(N)=N/c2nc3ccccc3o2)cc1,-1.5,-27.9%,1.9,5.0%,0.0%
COC(=O)c1sccc1NC(=S)Nc1cccc(F)c1,-4.1,17.8µM*,1.8,3.1%,?
CCCC(=O)c1cc(O)c(O)cc1O,.,-25.0%,.,.,5.8%
Cc1ccc(N)c(Cl)c1,.,14.9%,.,.,18.8%
S=C(NCCC(c1ccccc1)c1ccccc1)Nc1ccccc1Cl,-7.7,12.6µM*,19.5,4.8%,?
O=C(CCCc1nc(-c2ccccc2Cl)no1)NC1CCCC1,27.7,8.91µM*,7.4,19.6%,?
Cc1cccc(-n2c(-c3csc(C(C)C)c3)n[nH]c2=S)c1,6.7,1.58µM*,-6.6,.,?
Cc1noc(C)c1COc1cccc(C(=O)Nc2ccc(OCc3ccccc3)cc2)c1,-27.9,14.6%,-2.2,-2.8%,-1.1%
Cc1ccc2c(c1)-c1[nH]c(=S)ncc1CS2,-6.1,2.24µM*,0.6,13.1%,-13.4%
O=c1cc(-c2ccccc2)[nH]n1-c1nc2ccccc2s1,-22.1,8.91µM*,-2.8,-0.2%,?
COc1cc(C(=O)NC(=S)N(C)Cc2ccccc2)cc(OC)c1OC,12.4,0.562µM*,0.5,2.4%,3.55µM*
O=c1c(-c2n[nH]c(=S)o2)cccn1Cc1ccccc1,-7.2,-13.0%,6.8,2.7%,7.6%
Cc1ccc(C(=O)N/N=C2/NC(=O)CC(C(=O)Nc3ccccc3)S2)cc1 (stereo unspecified),2.2,3.16µM*,-5.2,-4.2%,5.62µM*
COC(=O)C/C=C\[C@@H](C)[C@@H](/C=N\O[C@@H](C)c1cn([C@H]2COC[C@H]2O)nn1)NS(=O)(=O)c1ccc(C)cc1,.,-5.4%[10 µM],.,.,-7.9%[10 µM]
Cc1ccccc1OCC(=O)N/N=C/c1ccccn1,3.7,14.1µM*,3.0,-15.0%,6.5%
O=C1CN(C(=S)NC(=O)c2ccc(-c3ccccc3)cc2)CCN1,5.2,1.78µM*,-1.5,-16.1%,10µM*
CCn1c(CNc2ccc(C(=O)O)cc2)nc2ccccc21,5.4,10µM*,0.1,7.9%,-0.6%
CN1C[C@@H]2C[C@H]1CN2c1cc2c(cc1F)c(=O)c(C(=O)O)cn2C1CC1,.,-23.3%[10 µM],.,.,-4.2%
O=C(NC(=S)NC(=O)c1ccccc1F)c1ccccc1F,-16.9,?,-1.4,2.4%,5.62µM*
CCOc1cccc(CNc2ccc(O)cc2)c1OCc1ccc(Cl)cc1Cl,-17.2,15.8µM*,15.4,-11.4%,?
COc1ccc(C(C#N)c2ccc(=O)[nH]n2)cc1 (stereo unspecified),-0.4,-4.6%,1.1,4.0%,1.5%
CCCCC(=O)NC(c1ccccc1Cl)c1ccc2cccnc2c1O (stereo unspecified),-2.7,5.01µM*,7.0,?,3.55µM*
SMILES,TRPV1 potentiator,RORg inh,TRPV1 agonist,uPA generation,VP16 counter
O=C(O)c1sccc1S(=O)(=O)Nc1ccc(Cl)cc1,.,13.2%,.,.,-4.9%
CCOc1cccc(/C=C/c2ccc3cccc(O)c3n2)c1O,8.5,3.55µM*,1.7,-11.5%,?
O=C(N/N=C/c1cc([N+](=O)[O-])ccc1O)C1CCCCC1,-8.8,0.501µM*,14.8,-8.2%,2.51µM*
COc1ccccc1/C=C\C=N\n1c(C2CCCCC2)n[nH]c1=S,-6.3,2.24µM*,?,3.8%,?
Oc1ccc(Cl)cc1-c1cc(-c2ccccc2)n[nH]1,-26.4,1.41µM*,3.3,-1.2%,4.47µM*
COc1ccc(NC2CCCN(C(=O)CCc3scnc3C)C2)cc1 (stereo unspecified),-13.0,-15.3%,7.6,5.1%,0.4%
CS(=O)(=O)c1ccccc1-c1nnc(NC(=O)c2ccc(S(=O)(=O)N3CCCC3)cc2)o1,-16.9,.,-7.1,5.8%,.
CS/C(=N\S(=O)(=O)c1cccs1)NC(=O)CSc1nc2ccccc2s1,?,-31.9%,0.8,6.0%,-4.4%
COc1ccc(CC(=O)NCc2n[nH]c(=S)n2-c2cccc(C)c2)cc1,1.9,-33.8%,-3.3,0.7%,4.4%
CCCCC1=CC2=CC(=O)C(C)(OC(=O)c3cnc4ccccc4n3)C(=O)C2=CO1 (stereo unspecified),?,3.8%,-1.8,.,-3.7%
COCC(=O)N1CCC2(CC1)CCN(C(c1ccccc1)c1ccccc1)CC2,.,-31.2%,.,.,2.7%
C=CCn1c(-c2ccccc2[N+](=O)[O-])n[nH]c1=S,-6.4,3.16µM*,-2.2,-1.5%,?
O=C(Nc1nc2ccccc2[nH]1)c1ccc(Cl)c([N+](=O)[O-])c1,1.3,2.82µM*,-2.5,-2.6%,?
CCc1ccc(/C=C2/SC(=S)N(CCC(=O)Nc3cccc(C(=O)O)c3)C2=O)cc1,-8.2,?,-6.9,0.2%,-17.4%
COc1ccc(-c2cc(C(=O)O)c(C)o2)cc1OC,8.7,?,2.8,-2.2%,0.891µM*
N#CC(C#N)=C1NC2(CCCC2)Cc2ccccc21,2.2,2.0%[10 µM],1.3,-2.9%,-4.8%
N#CCN1C(=S)N=C(Nc2cccc(Cl)c2)C12CCCCC2,13.4,2.82µM*,-3.1,-2.7%,?
COCC1C2CC[C@H]3C(OCc4ccc(OC)cc4)OC[C@]4(C)[C@H]3C2=C(CN4C(=O)OC(C)(C)C)[C@H](C)C1COC (stereo partly specified),.,26.9%,.,.,-3.9%
O=[N+]([O-])c1ccc(C(O)CN=Cc2ccc(O)cc2O)cc1 (stereo unspecified),8.3,?,1.8,-5.1%,?
O=C1CC(C(=O)O)S/C(=N\NC(=O)c2ccc(F)cc2)N1 (stereo unspecified),-3.6,-19.9%,1.5,-0.4%,4.0%
O=C(c1ccc(COc2ccc(Cl)cc2)o1)N1N=C(C(F)F)CC1(O)C(F)F (stereo unspecified),13.9,?,-2.1,2.3%,?
N#Cc1cc(O)c(-n2nnc3ccccc32)cc1C#N,4.6,1.2%,1.6,-0.1%,0.4%
Cc1nn(C)cc1CN(C)Cc1ccc(OCC(O)CN2CCCCC2)cc1 (stereo unspecified),-0.2,1.6%,2.4,11.0%,4.4%
COC(=O)c1c(N)sc(C(=O)NCCc2ccccc2)c1C,3.6,2.51µM*,2.9,-15.6%,4.47µM*
CSc1nc2n(n1)C(C)C1=C(CCCC1=O)N2 (stereo unspecified),4.4,7.5%,1.0,0.4%,0.5%
COc1cccc(C(C)NC(=S)NCc2ccc(Cl)cc2)c1 (stereo unspecified),-3.9,6.31µM*,?,.,?
OC[C@@H](O)C(O)[C@H](O)[C@H](O)CO (stereo partly specified),.,-6.1%,.,.,-3.4%
